A short description of test [1]: qHTS assay to identify small molecule antagonists of the retinoid acid receptor (RAR) signaling pathway - cell viability counter screen (AID 1159551). Also: nearly all actives have a fitted effect of over 35% in size. Summed up: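 C3RL4 cells were seeded overnight at 37 C, then treated with compounds plus 1 uM (final) retinol for 6 h at 37 C. Viability was read as ATP by CellTiter-Glo luminescence after 30 min at room temperature.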
Background: In qHTS, concentration-response curves come from the screen itself.

A short description of test [2]: qHTS assay to identify small molecule agonists of the retinoic acid receptor (RAR) signaling pathway (AID 1159553). In a few lines: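 C3RL4 cells carrying a RARE luciferase reporter were plated overnight at 37 C, then exposed to compounds in DMSO for 6 hr at 37 C and 5% CO2. Luminescence was read 30 min after luciferase reagent addition at room temperature.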
Test [3] is described as follows: qHTS assay to identify small molecule antagonists of the estrogen related receptor (ERR) signaling pathway from Tox21 library - cell viability counter screen (AID 1224834). Also: nearly all actives have a fitted effect of over 30% in size. In a few lines: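 ERR reporter cells were plated 6 h before compound addition, then exposed to test compounds in DMSO for 17.5 h at 37 C. Viability was read as CellTiter-Fluor fluorescence after a 30-minute incubation at 37 C.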

Test [4] concerns the target Luciferin 4-monooxygenase (Photinus pyralis) (UniProt P08659). The experiment in a line: qHTS assay to identify small molecule inhibitors of firefly luciferase (AID 1224835). Also: nearly all actives have a fitted effect of over 25% in size. Also: potency is read from the fitted curve at half-maximal effect. In a few lines: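 Biochemical qHTS: compounds run as interplate titrations against purified firefly enzyme, with D-luciferin and ATP each at its KM concentration. Light output recorded by CCD imaging.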

A short description of test [5]: qHTS assay to identify small molecule agonists of the constitutive androstane receptor (CAR) signaling pathway - cell viability counter screen (AID 1224836). Also: series mostly up to about 92 µM; nearly all actives have a fitted effect of over 45% in size. In a few lines: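 Double-stable HepG2 hepatoma cells (hCAR plus CYP2B6-2.2kb) are treated for 23 h at 37 C with test compounds in 15-point concentration series. PK11195 at 0.75 uM final is co-added. Cell viability is quantified by CellTiter-Fluor.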

A short description of test [6]: qHTS assay to identify small molecule antagonists of the constitutive androstane receptor (CAR) signaling pathway - cell viability counter screen (AID 1224837). Also: series mostly up to about 92 µM; nearly all actives have a fitted effect of over 45% in size. In a few lines:
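HepG2 cells stably expressing hCAR and a CYP2B6-2.2kb reporter were plated and pre-incubated 4 hr at 37 C/5% CO2, then given compounds at 15 concentrations plus 50 nM CITCO (final). After 23 hr, viability was read by CellTiter-Fluor fluorescence.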

Test [7] has as its target Nuclear receptor subfamily 1 group I member 3 (Homo sapiens) (UniProt Q14994). The experiment in a line: qHTS assay to identify small molecule agonists of the constitutive androstane receptor (CAR) signaling pathway (AID 1224839). Also: nearly all actives have a fitted effect of over 15% in size. Also: potency is read from the fitted curve at half-maximal effect. In a few lines:
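Readout: firefly luciferase luminescence via ONE-Glo. System: HepG2 double-stable for hCAR and CYP2B6-2.2kb. Conditions: 15-point compound titration, PK11195 at 0.75 uM final, 24 h incubation.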

Test [8] in a line: qHTS assay to identify small molecule antagonists of the estrogen related receptor signaling pathway with the pleiotropic PPARgamma coactivator (PGC) from Tox21 10K library - cell viability counter screen (AID 1224840; active = well fitted cell-killing curve with a large enough effect in the repeat runs, not every such curve was filed as active; also: nearly all actives have a fitted effect of over 40% in size). In a few lines:
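PGC/ERR cells were seeded at 2,000 cells/well and left 6 hours at 37 C/5% CO2 before pin-tool addition of compounds in DMSO. After 17.5 hours at 37 C, CellTiter-Fluor was added and fluorescence read 30 minutes later.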

Test [9] can be described thus: qHTS assay to identify small molecule antagonists of the estrogen related receptor signaling pathway with the pleiotropic PPARgamma coactivator (PGC) from Tox21 10K library (AID 1224841; call rule not given here; also: series mostly up to about 92 µM; actives are mostly falling curves and most rising ones were filed inactive; nearly all actives have a fitted effect of over 50% in size). Summed up: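 PGC/ERR reporter cells were seeded at 2,000 cells/well and held 6 hours at 37 C/5% CO2 before pin-tool addition of compounds in DMSO. After 18 hours at 37 C, One-Glo was added and luminescence read after 30 minutes at room temperature.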

The nature of test [10]: qHTS assay to identify small molecule agonists of the estrogen related receptor signaling pathway with the pleiotropic PPARgamma coactivator (PGC) from Tox21 10K library (AID 1224842). Also: nearly all actives have a fitted effect of over 15% in size. Also: potency is read from the fitted curve at half-maximal effect. Summed up:
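PGC/ERR reporter cell line, 2,000 cells per well, incubated 6 h at 37 C before 23 nL compound in DMSO was added. After 18 h at 37 C, One-Glo luminescence read following 30 min at room temperature.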

Test [11] deals with Thyrotropin receptor (Homo sapiens) (UniProt P16473). The test can be described thus: qHTS assay to identify small molecule agonists of the thyroid stimulating hormone receptor (TSHR) signaling pathway (AID 1224843; calls by dose curve; also: nearly all actives have a fitted effect of over 45% in size). In a few lines:
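Steps: seed 800 TSHR-HEK293 cells per well; add test compound and hold 30 min at ambient temperature; dispense cAMP-d2 then anti-cAMP cryptate; incubate 1 h at ambient; measure fluorescence intensity.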

A short description of test [12]: qHTS assay to identify small molecule antagonists of the retinoic acid receptor (RAR) signaling pathway (AID 1159552; also: nearly all actives have a fitted effect of over 50% in size). Summed up: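 Antagonism of retinol-induced RARE reporter activity was measured in C3RL4 cells. Exposure to compounds and 1 uM final retinol lasted 6 hr at 37 C, with luminescence as endpoint.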
The target in test [13] is Nuclear receptor subfamily 1 group I member 3 (Homo sapiens) (UniProt Q14994). The experiment in a line: qHTS assay to identify small molecule antagonists of the constitutive androstane receptor (CAR) signaling pathway (AID 1224838). Also: nearly all actives have a fitted effect of over 40% in size. In a few lines: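 HepG2 cells stably co-transfected with hCAR and a CYP2B6-2.2kb luciferase reporter were seeded 4 h before compound addition at 15 concentrations. Cells were stimulated with 50 nM CITCO (final) for 24 h at 37 C; luciferase luminescence was then read.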
Nuclear receptor subfamily 1 group I member 3 (Homo sapiens), sequence (Q14994 whole entry, looked up): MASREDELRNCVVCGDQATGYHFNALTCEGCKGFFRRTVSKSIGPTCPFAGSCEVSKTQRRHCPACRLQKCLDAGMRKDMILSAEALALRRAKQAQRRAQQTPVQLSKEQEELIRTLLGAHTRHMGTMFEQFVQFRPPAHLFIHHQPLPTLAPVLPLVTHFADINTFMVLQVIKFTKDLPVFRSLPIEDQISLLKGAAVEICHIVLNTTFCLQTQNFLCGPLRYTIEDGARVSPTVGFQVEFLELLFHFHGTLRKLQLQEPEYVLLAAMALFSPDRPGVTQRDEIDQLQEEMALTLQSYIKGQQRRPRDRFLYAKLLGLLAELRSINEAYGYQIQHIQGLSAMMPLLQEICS

A short description of test [14]: qHTS assay to identify small molecule antagonists of the estrogen related receptor (ERR) signaling pathway - cell viability counter screen (AID 1224818).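 Also: series mostly up to about 46 µM; viability measured after 17.5 h of compound exposure.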 In a few lines: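 ERR reporter cells plated 6 h at 37 C/5% CO2, then compounds in DMSO pin-transferred and incubated 17.5 h at 37 C. Viability read as CellTiter-Fluor fluorescence after 30 min at 37 C.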
Test [15] is described as follows: qHTS assay to identify small molecule antagonists of the estrogen related receptor signaling pathway with the pleiotropic PPARgamma coactivator (PGC) cell viability counter screen (AID 1224822; also: series mostly up to about 46 µM). In a few lines:
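PGC/ERR cells were seeded at 2,000 cells/well, rested 6 h at 37 C/5% CO2, then given compounds in DMSO by pin tool and incubated 17.5 h at 37 C. Viability came from CellTiter-Fluor fluorescence after 30 min.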

Inconclusive results are not listed. Unmarked numbers belong to inactive results. Activity calls are given as the source filed them. Unless noted, calls follow the shape of the dose curve; as a rule, active = well fitted curve in the direction sought with a large enough effect in the repeat runs; inconclusive = weak or mixed curves; inactive = no such curve, though single readings can be large; an effect the other way counts as inactive or inconclusive.

Luciferin 4-monooxygenase (Photinus pyralis), sequence (P08659 whole entry, looked up): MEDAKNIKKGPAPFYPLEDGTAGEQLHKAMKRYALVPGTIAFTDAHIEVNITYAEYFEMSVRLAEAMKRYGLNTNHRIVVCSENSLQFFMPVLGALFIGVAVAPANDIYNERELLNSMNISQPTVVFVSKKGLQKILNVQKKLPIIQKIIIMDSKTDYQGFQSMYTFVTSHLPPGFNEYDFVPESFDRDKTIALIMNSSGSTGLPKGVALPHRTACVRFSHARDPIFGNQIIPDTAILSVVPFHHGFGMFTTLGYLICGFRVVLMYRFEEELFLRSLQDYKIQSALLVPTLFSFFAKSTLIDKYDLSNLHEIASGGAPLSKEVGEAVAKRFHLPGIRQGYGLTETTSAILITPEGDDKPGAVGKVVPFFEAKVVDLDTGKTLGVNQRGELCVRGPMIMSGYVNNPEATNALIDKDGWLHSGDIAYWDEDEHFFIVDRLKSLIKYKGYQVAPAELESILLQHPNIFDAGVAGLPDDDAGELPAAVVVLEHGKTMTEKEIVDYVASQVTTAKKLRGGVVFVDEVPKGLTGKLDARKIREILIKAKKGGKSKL
Thyrotropin receptor (Homo sapiens), sequence (P16473 whole entry, looked up): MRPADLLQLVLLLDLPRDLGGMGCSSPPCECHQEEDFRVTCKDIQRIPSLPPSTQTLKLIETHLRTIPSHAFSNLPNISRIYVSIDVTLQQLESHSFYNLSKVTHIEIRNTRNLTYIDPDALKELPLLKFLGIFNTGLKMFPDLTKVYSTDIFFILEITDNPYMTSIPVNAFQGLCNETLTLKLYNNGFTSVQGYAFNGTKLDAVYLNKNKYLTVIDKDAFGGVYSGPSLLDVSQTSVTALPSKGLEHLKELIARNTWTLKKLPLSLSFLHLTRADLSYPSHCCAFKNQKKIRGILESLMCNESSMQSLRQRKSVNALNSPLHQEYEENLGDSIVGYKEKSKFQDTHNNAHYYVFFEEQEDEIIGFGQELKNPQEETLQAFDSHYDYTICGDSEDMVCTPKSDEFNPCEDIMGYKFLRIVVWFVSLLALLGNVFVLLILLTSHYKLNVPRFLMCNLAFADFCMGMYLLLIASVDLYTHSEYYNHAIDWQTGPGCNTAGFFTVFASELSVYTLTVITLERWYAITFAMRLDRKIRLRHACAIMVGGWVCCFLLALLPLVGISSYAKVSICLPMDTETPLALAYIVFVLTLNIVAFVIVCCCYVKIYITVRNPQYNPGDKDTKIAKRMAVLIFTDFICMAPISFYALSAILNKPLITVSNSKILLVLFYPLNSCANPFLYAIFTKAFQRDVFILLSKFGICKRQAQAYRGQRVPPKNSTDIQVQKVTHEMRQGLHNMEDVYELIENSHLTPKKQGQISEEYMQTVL

As for `O=C(NN1CCCC1)NS(=O)(=O)c1ccc(Cl)cc1`, the Potency result in test [1], in test [2], in [3], in test [4], in test [5] and in test [6] was “inactive” throughout. Also, the Potency result in test [7], in test [8], in test [9], in [10] and in [11] was “inactive” in each case.
Turning to `Oc1ccc(Cc2ccccc2)cc1`, the Potency result in test [1], in test [12], in [2], in test [5], in test [6] and in test [13] was “inactive” each time. The Potency entry in [8] and in [9] was “inactive” each time. In addition, the values for the Potency in test [4] and in test [7] were 65.7 µM (active) and 56.6 µM (active), respectively.
As to `CCOc1nc2cccc(C(=O)O)c2n1Cc1ccc(-c2ccccc2-c2nn[nH]n2)cc1`, the Potency result in test [1], in [2], in [3], in test [4], in test [5] and in test [6] was “inactive” each time. Further, the Potency result in [13], in test [7], in test [8], in [9] and in test [11] was “inactive” throughout.
As to `COCCO`, the Potency result in test [1], in test [2], in [3], in test [4], in test [5] and in test [13] was “inactive” each time. Besides, the Potency entry in [7] and in test [8] was “inactive” throughout.
For `Cc1nc2ccccc2n1Cc1ccc(Cl)cc1`, the Potency entry in test [1], in [12], in [4], in [5], in [13] and in test [8] was “inactive” each time. In addition, the Potency in [7] was 11.9 µM (active).
With `Cc1ccc(C(=O)C(C)CN2CCCCC2)cc1` (centres undefined), the Potency entry in [1], in test [2], in [3], in test [4], in [5] and in test [13] was “inactive” each time. The Potency result in test [7], in test [8], in [9] and in test [10] was “inactive” throughout.
For the molecule `Nc1ccc(C(=O)Nc2ccccc2N)cc1`, the Potency result in [1], in test [12], in test [3], in [5], in [6] and in test [7] was “inactive” each time. For the same molecule, the Potency result in test [8] and in test [11] was “inactive” each time. The Potency in test [10] is 11.9 µM (active).
Regarding `C=C(C)C(=O)OC(C)C`, the Potency entry in test [1], in test [12], in [3], in [4], in [5] and in test [6] was “inactive” in each case. Also, the Potency result in [13], in test [7], in [8] and in test [11] was “inactive” in each case.
Take `CCCCCc1ccc(N)cc1`: the Potency result in test [1], in test [12], in [2], in [5], in test [6] and in test [13] was “inactive” in each case. Moreover, the Potency result in [7], in [8] and in [11] was “inactive” each time.
In the case of `CCCC(C)C`, the Potency result in [1], in test [12], in test [2], in test [4], in test [5] and in test [6] was “inactive” throughout. Further, the Potency entry in test [8] and in [11] was “inactive” throughout.
For the molecule `CC(C)c1ccc2c(C(C)C)cc(C(C)C)c(S(=O)(=O)O)c2c1`, the Potency entry in test [1], in [2], in test [3], in [4], in test [5] and in test [6] was “inactive” throughout. Besides, the Potency result in [8] and in test [11] was “inactive” each time.
Regarding `Nc1cnn([C@@H]2O[C@H](CO)[C@@H](O)[C@H]2O)c(=O)n1`, the Potency entry in test [1], in test [12], in [2], in test [4], in [5] and in test [6] was “inactive” throughout. Also, the Potency result in test [13], in [7] and in test [11] was “inactive” in each case.
Regarding `O=C(O)Cc1sc(-c2ccccc2)nc1-c1ccc(Cl)cc1`, the Potency entry in test [1], in [2], in test [3], in test [4], in test [5] and in test [6] was “inactive” throughout. The Potency result in test [9], in test [10] and in [11] was “inactive” throughout.
In the case of `Cc1ccc2c(ccc3ccccc32)c1`, the Potency result in [1], in test [12], in [3], in [5], in test [6] and in [13] was “inactive” each time. Further, the Potency result in test [8] and in test [11] was “inactive” in each case. The Potency in [4] is 31.8 µM (active).
As for `CCCCCCc1ccc(N)cc1`, the Potency result in test [1], in test [12], in test [5], in test [6], in [13] and in [7] was “inactive” throughout. The Potency entry in test [8], in [9] and in test [10] was “inactive” in each case.
As for `CN(C)CC[C@@H](c1ccc(Br)cc1)c1ccccn1`, the Potency entry in test [1], in [2], in [3], in test [4], in test [5] and in [6] was “inactive” each time. In addition, the Potency result in test [13], in test [7] and in test [8] was “inactive” throughout. The outcome in test [14] and in test [15] was inactive.
As to `N[C@H]1C(O)O[C@H](CO)[C@H](O)[C@@H]1O` (some centres undefined), the Potency result in test [1], in test [12], in test [2], in test [4], in test [6] and in test [13] was “inactive” in each case. The Potency result in test [7], in [8], in test [9], in test [10] and in test [11] was “inactive” in each case.

The record behind these values is PubChem BioAssay (Tox21).
